Compound activity as filed in PubChem.
This is a sample that favours compounds with a hit; in the whole collection about 5.7% have one here.
GLP-1R agonist – agonists of human GLP-1 receptor; P43220; HEK293 GLP-1R CRE-luciferase, luminescence, 4-6 h; cells express a hypersensitive GLP-1R form; Potency, µM (series often up to 45.6 µM), actives largely listed as activators; 380,000 tested, 0.007% active; AID 624172
ClpP mod – qHTS Assay for Activators of ClpP | Potency, µM (series often up to 57.5 µM) | 340,000 tested, 1.9% active | ATP-dependent Clp protease proteolytic subunit (Bacillus subtilis (strain 168)), P80244 | purified B. subtilis ClpP, FRET peptide cleavage, 20 min; active means well fitted falling curve with a large enough effect; inconclusive means small, poorly fitted or top-dose-only effect; inactive means no such curve, though single readings can be large or run the other way; further: the source files actives as falling curves though it sought activators and does not explain the sign; nearly all actives have a fitted effect of over 65% in size
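ClpP 10 microg/mL final, pH 8 Tris/KCl buffer with BSA, glycerol, Tween-20; compound pinned in; FRET-FV substrate; RT 20 min; Ex320/Em430; ΔFRET vs ADEP 5.8 microM, DMSO, no enzyme.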
GLP1R cytotox – cytotoxicity in counter-screen for GLP-1R inverse agonists; HEK293 cAMP-luciferase reporter cells, luminescence, 24 h; Potency, µM (series often up to 38.3 µM), usual class: inhibitors; 410,000 tested, 0.13% active;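 further: loss of luciferase light is scored as toxicity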
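1536-well qHTS counterscreen of the MLSMR; 200 cells/uL, 12 h pre-incubation, 23 nL cpd, 24 h at 37 deg C 5% CO2, luciferase detection reagent, 12 min RT, luminescence. Inhibition = undesired.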
GLP1R inv ag – acts as inverse agonist at human GLP-1 receptor; Potency, µM (series often up to 38.3 µM), actives largely listed as inhibitors; P43220; HEK293 GLP-1R CRE-luciferase, luminescence, 24 h; GLP-1R form is constitutively active; 410,000 tested, 1.6% active; further: nearly all actives have a fitted effect of over 55% in size
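Assay principle: reduced luminescence from a cAMP-responsive reporter in HEK293 cells co-expressing a constitutively active GLP-1R. Conditions: 24 hr compound incubation, 37 deg C, 5% CO2.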
DRD3 antagonist – antagonists of human D3 dopamine receptor; 360,000 tested, 2.5% active; max response, negative = inhibition, %; P35462; D3R cells, DiscoveRx beta-arrestin luminescence, antagonist mode; active compounds read low; AID 652054; in the data active means max response below about -50%; inconclusive means no clear call, values can overlap the other calls
Target sequence (P35462 whole entry, looked up): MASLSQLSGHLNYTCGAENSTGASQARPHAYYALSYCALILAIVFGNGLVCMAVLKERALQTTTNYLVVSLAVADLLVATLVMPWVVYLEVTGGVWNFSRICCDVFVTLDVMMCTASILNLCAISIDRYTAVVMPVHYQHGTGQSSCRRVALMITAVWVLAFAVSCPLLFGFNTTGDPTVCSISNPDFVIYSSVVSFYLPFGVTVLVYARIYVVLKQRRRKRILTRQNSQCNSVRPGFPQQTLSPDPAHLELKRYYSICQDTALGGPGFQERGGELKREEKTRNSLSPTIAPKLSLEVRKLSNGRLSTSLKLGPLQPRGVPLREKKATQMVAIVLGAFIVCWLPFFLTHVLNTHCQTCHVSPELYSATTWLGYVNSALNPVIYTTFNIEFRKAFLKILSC
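Cells plated overnight at 1500 cells/well, then exposed to library compounds with dopamine controls for 90 minutes at 37 degrees C. DiscoveRx reagent added for 30–60 minutes at room temperature; luminescence read, quantitative HTS format.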
DRD3 agonist – activates the human D3 dopamine receptor | P35462 | D3R DiscoveRx beta-arrestin cells, luminescence, 90 min | max activation, % | 410,000 tested, 0.58% active; in the data active means max activation above about 30%
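Agonist mode: compounds and dopamine controls were applied to plated cells for 90 min at 37 degrees C after an overnight attachment at 1500 cells/well. Luminescent read-out followed 30 - 60 minutes at room temperature with DiscoveRx detection reagent.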
Hits are given with their value. Unless noted, the call rests on the fitted dose curve; in most records, active means well fitted curve in the direction sought with a large enough effect; inconclusive means small, poorly fitted or top-dose-only effect, or another doubt; inactive means no such curve, though single readings can be large; an effect the other way counts as inactive or inconclusive.

How did O=C(c1ccccc1Cl)N1CCN(CCc2ccccn2)CC1 do in these assays?
ClpP mod: inactive; GLP1R cytotox: inactive; GLP1R inv ag: inactive; DRD3 agonist: inactive

Results for COC(=O)c1ccc(C(=O)OC)c(NC(=O)COC(=O)C2CCCCC2)c1 ?
GLP-1R agonist: inactive; ClpP mod: inconclusive; GLP1R cytotox: inactive; GLP1R inv ag: inactive; DRD3 antagonist: inactive; DRD3 agonist: inactive

How did CC1(c2ccccn2)Nc2ccccc2-c2nc3ccccc3n21 (stereo unspecified) do in these assays?
GLP-1R agonist: inactive; ClpP mod: inactive; GLP1R cytotox: inactive; GLP1R inv ag: inactive; DRD3 antagonist: inactive; DRD3 agonist: inactive

How did CCCn1cc(S(=O)(=O)c2ccccc2)c(=O)c2cc(F)c(N3CCCC3)cc21 do in these assays?
ClpP mod: inactive; GLP1R cytotox: inactive; GLP1R inv ag: inactive; DRD3 agonist: inactive

How did COc1ccc(-c2c(-c3ccsc3)oc(=O)c3cc(OC)c(OC)cc23)cc1 do in these assays?
GLP-1R agonist: inactive; ClpP mod: inconclusive; GLP1R cytotox: inactive; GLP1R inv ag: inactive; DRD3 antagonist: inactive; DRD3 agonist: 39

Results for Cc1cc(C)c(Cn2c(=O)n(CCC(=O)NCc3ccc4c(c3)OCO4)c(=O)c3ccccc32)c(C)c1 ?
GLP-1R agonist: inactive; ClpP mod: inactive; GLP1R cytotox: inactive; GLP1R inv ag: inactive; DRD3 agonist: inactive

Results for COc1cccc(-c2sc3ccc(OC)cc3c2C#CC(C)(C)O)c1 ?
GLP-1R agonist: inactive; ClpP mod: inactive; GLP1R cytotox: inactive; GLP1R inv ag: inconclusive; DRD3 antagonist: inactive; DRD3 agonist: 71

What do the screens show for `OC(c1cc(-c2cccc(Cl)c2)nc2ccccc12)C1CCCCN1` (stereo unspecified)?
GLP-1R agonist: inactive; GLP1R cytotox: 10µM; GLP1R inv ag: 1.4µM; DRD3 antagonist: inactive; DRD3 agonist: inactive

What do the screens show for `N#Cc1cccc(OCCCN2CCC(C(O)(c3ccccc3)c3ccccc3)CC2)c1`?
GLP-1R agonist: inactive; ClpP mod: inactive; GLP1R cytotox: inactive; GLP1R inv ag: inconclusive; DRD3 antagonist: -86; DRD3 agonist: inactive

Results for C#CCNC(=O)C[C@@H]1C[C@@]2(C(=O)OC)CCCCC=C2N(Cc2ccc(Cl)cc2Cl)C1=O ?
GLP-1R agonist: inactive; ClpP mod: inactive; GLP1R cytotox: inactive; GLP1R inv ag: inconclusive; DRD3 antagonist: inactive; DRD3 agonist: inactive

What do the screens show for `CN(CC1CCCN(CCc2cccc(C(F)(F)F)c2)C1)C(=O)c1cc2ccccc2o1` (stereo unspecified)?
GLP-1R agonist: inactive; ClpP mod: inactive; GLP1R cytotox: inconclusive; GLP1R inv ag: inconclusive; DRD3 antagonist: -74.0; DRD3 agonist: inactive

How did O=C(Oc1c(-c2ccccc2)c(=O)n2c3c(cccc13)CC2)c1ccco1 do in these assays?
GLP-1R agonist: inactive; GLP1R cytotox: inactive; GLP1R inv ag: inactive; DRD3 antagonist: inactive; DRD3 agonist: 49

Results for OC(CSc1ccccc1)CN1CCN(c2cccc(Cl)c2)CC1 (stereo unspecified) ?
GLP-1R agonist: inactive; GLP1R cytotox: inactive; GLP1R inv ag: inconclusive; DRD3 antagonist: -85; DRD3 agonist: inactive

What do the screens show for `O=C(NC1CCCCCCC1)c1cc(F)c(F)cc1Cl`?
GLP-1R agonist: inactive; ClpP mod: inactive; GLP1R cytotox: inactive; GLP1R inv ag: inconclusive; DRD3 antagonist: inactive; DRD3 agonist: inactive

What do the screens show for `CC(=O)c1c(OC(=O)c2ccc(C)cc2)c2ccccc2n1C`?
GLP-1R agonist: inactive; ClpP mod: inactive; GLP1R cytotox: inactive; GLP1R inv ag: inconclusive; DRD3 antagonist: inactive; DRD3 agonist: inactive

How did OCCCc1nc2n(n1)C(c1ccccc1Cl)C=C(c1cccs1)N2 (stereo unspecified) do in these assays?
GLP-1R agonist: inactive; ClpP mod: 22.4µM; GLP1R cytotox: inactive; GLP1R inv ag: inactive; DRD3 antagonist: inactive; DRD3 agonist: inactive

Results for COc1ccc(-c2csc(C(C)(NC(C)=O)c3ccc(OC)cc3)n2)cc1 (stereo unspecified) ?
GLP-1R agonist: inactive; ClpP mod: inactive; GLP1R cytotox: inactive; GLP1R inv ag: inactive; DRD3 antagonist: -51; DRD3 agonist: inactive

How did O=C(CN1C(=O)NC2(CCc3ccccc32)C1=O)c1ccc(Cl)cc1 (stereo unspecified) do in these assays?
GLP-1R agonist: inactive; GLP1R cytotox: inactive; GLP1R inv ag: inconclusive; DRD3 antagonist: inactive; DRD3 agonist: inactive

What do the screens show for `COc1cc(OC)c(OC)cc1/C=N/NC(=O)CC1C(=O)NN=C1C` (stereo unspecified)?
GLP-1R agonist: inactive; ClpP mod: 28µM; GLP1R cytotox: inactive; GLP1R inv ag: inactive; DRD3 antagonist: inactive; DRD3 agonist: inactive
